Screening results: PubChem BioAssay, National Center for Advancing Translational Sciences (NCATS)
Shown are actives, neighbours in structure and some others; about 21% of the full set was active somewhere.
Shiga inhibitor: A qHTS for Small Molecule Inhibitors of Shiga Toxin. Vero cells, Shiga toxin protein synthesis inhibition reporter. inhibition, % at 38.7 µM. 9.2% of 290,000 active. AID 2315, 2010; in the data active = inhibition mostly above about 28%, no sharp cut-off; inactive = mostly below about 43%
Cycloheximide cs: Cycloheximide Counterscreen for Small Molecule Inhibitors of Shiga Toxin; 12% of 300,000 active; cell reporter, cycloheximide protein synthesis inhibition counterscreen; max response, %; in the data active = max response mostly above about 13%, no sharp cut-off; inactive = mostly below about 14%; also: read at 38.3 µM for the half of the compounds with a filed dose
Pf growth 48h: Primary qHTS for delayed death inhibitors of the malarial parasite plastid, 48 hour incubation | AID 504832, 2011 | Potency, µM (doses to about 28.7 µM), hits mostly inhibitors | P. falciparum luciferase growth in erythrocytes, 48 h | 5.9% of 310,000 active
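First compound was added to culture medium, then infected red cells at 0.1% parasitemia and 2% hematocrit (final). After incubation at 37 C under 5% CO2, luciferase detection reagent was dispensed and light output recorded.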
Sm TGR block: qHTS Assay for the Inhibitors of Schistosoma Mansoni Peroxiredoxins; purified TGR, DTNB reduction, TNB absorbance 405 nm; Potency, µM (doses to about 114 µM), usual class: inhibitors; 3% of 360,000 active; also: nearly all actives have a fitted effect of over 60% in size
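First, TGR (20 nM dispensed) and NADPH were mixed with compound. Second, a 15 min room-temperature incubation followed. Third, further NADPH and then DTNB were added to start the reaction. Finally, TNB absorbance was monitored kinetically.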
NS1 inh: qHTS Assay for Inhibitors of Influenza NS1 Protein Function; Potency, µM (series often up to 46.1 µM); 0.4% of 270,000 active; AID 2326, 2010; calls by dose curve; also: actives are rising curves; nearly all actives have a fitted effect of over 50% in size
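Recovery from NS1-induced slow growth read by OD600 in budding yeast switched to galactose assay medium (pH 6.0, -URA) at 1:100 dilution. Compound 23 nl per well; the matching strain lacking NS1 serves as control.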
Pf growth 96h: Primary qHTS for delayed death inhibitors of the malarial parasite plastid, 96 hour incubation; P. falciparum luciferase reporter growth, 96 h; Potency, µM (top dose mostly 28.7 µM), usual class: inhibitors; 6.9% of 320,000 active
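Parasite growth measured via integrated firefly luciferase reporter in P. falciparum. Infected erythrocytes at 2% hematocrit, 0.05% parasitemia final were treated 96 hours at 37 C under 5% CO2, and luminescence was read.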
Each line names hits and unclear results; the compound was inactive in the other large screens. Unless noted, calls follow the shape of the dose curve; as a rule, active = well fitted curve in the direction sought with a large enough effect; inconclusive = small, poorly fitted or top-dose-only effect, or another doubt; inactive = no such curve, though single readings can be large; an effect the other way counts as inactive or inconclusive.

COc1ccc(NC(=O)Cn2cc(C(=O)c3ccccc3OC)c(=O)c3ccc(C)nc32)cc1OC	none (no result: Shiga inhibitor, Cycloheximide cs, Pf growth 48h, NS1 inh, Pf growth 96h)
CC(C(=O)NC1CCCC1)N(Cc1ccco1)C(=O)c1snc(C(=O)NC2CCCC2)c1N (centres undefined)	Pf growth 48h 13µM (no result: Pf growth 96h)
COc1cccc(NC(=O)c2cnsn2)c1	Shiga inhibitor 140, Cycloheximide cs 44 (no result: Pf growth 48h)
C[N+](C)(C)C(Cc1ccccc1)C(=O)[O-] (centres undefined)	Sm TGR block inconclusive
CCN(CC(=O)Nc1c(F)cccc1F)C(=O)c1cccc(-n2cnnn2)c1	none (no result: Shiga inhibitor, Cycloheximide cs, NS1 inh)
CCOc1cc2[nH]c(=O)n(CCCC(=O)N3CCN(c4cccc(Cl)c4)CC3)c(=O)c2cc1OCC	none (no result: Shiga inhibitor, Cycloheximide cs, Pf growth 48h, NS1 inh, Pf growth 96h)
NC(=O)CC(NC(=O)c1ccc(Br)cc1)c1ccc(N2CCN(c3ccccc3)CC2)c([N+](=O)[O-])c1 (centres undefined)	none
CCC(C)Nc1nc(N)c([N+](=O)[O-])c(N2CCCCCC2)n1 (centres undefined)	Pf growth 48h inconclusive, Pf growth 96h inconclusive
NC(=O)CSC1=N/C(=C\c2ccco2)C(=O)N1c1ccc(OC(F)F)cc1	Pf growth 48h inconclusive, Sm TGR block 45µM (no result: NS1 inh)
Cc1cc(NS(=O)(=O)c2ccc(NC(=O)c3ccc(Br)o3)cc2)nc(C)n1	none (no result: NS1 inh)
O=C1C(=O)N(CCN2CCOCC2)C(c2ccc([N+](=O)[O-])cc2)/C1=C(/O)c1ccc2c(c1)OCO2 (centres undefined)	Sm TGR block inconclusive, Pf growth 96h inconclusive
COC(=O)C1=C(Nc2ccccc2NS(=O)(=O)c2ccc(C(F)(F)F)cc2Cl)CSC1	none
CCOC(=O)C1CCN(CC(=O)Nc2cc(C)c3c(=O)oc4ccccc4c3n2)CC1	none (no result: Shiga inhibitor, Cycloheximide cs, Pf growth 48h, NS1 inh, Pf growth 96h)
CC(C)(C)OC(=O)N1CCNc2ccccc2C1	Shiga inhibitor active, Cycloheximide cs 11.9, Pf growth 96h inconclusive
Cc1cc(NC(=O)c2ccc(Br)o2)cc(-c2nc3ccccc3o2)c1O	none (no result: Shiga inhibitor, Cycloheximide cs, Pf growth 48h, NS1 inh, Pf growth 96h)
O=C(Nc1ccccc1N1CCCCC1)c1ccc(F)cc1	Pf growth 96h inconclusive (no result: Pf growth 48h)
Cc1ccc(OCC(=O)Nc2ccc(S(=O)(=O)Nc3cc(C)on3)cc2)c(Br)c1	none (no result: Shiga inhibitor, Cycloheximide cs, Pf growth 48h, NS1 inh, Pf growth 96h)
O=C(CSc1nc2ccccc2c(=O)n1-c1ccccc1)NCc1ccco1	Cycloheximide cs 42
CCS(=O)(=O)n1nc(-c2ccccc2)nc1N	Sm TGR block inconclusive
O=C(NC(=S)Nc1ccc(-c2ccc(CO)o2)cc1)c1cccs1	Shiga inhibitor 67, Cycloheximide cs 46, Sm TGR block 8.9µM (no result: NS1 inh)
COc1cccc(NC(=O)c2cncs2)c1	none
Cc1cc(C)nc(NC(=O)NC(=O)c2ccccc2)n1	Pf growth 96h inconclusive
Cc1ccc(NC(=O)CN2C(=O)CSc3ccc(S(=O)(=O)N(C)C)cc32)cc1C	none (no result: Shiga inhibitor, Cycloheximide cs, Pf growth 48h, NS1 inh, Pf growth 96h)
CC(=O)c1ccc(NC(=O)CSc2cn[nH]n2)cc1	none
Cc1nc(CC(=O)Nc2nc(C(C)(C)C)cs2)cs1	Shiga inhibitor 88.1
CCCCOc1ccc(C(=O)N/C(=C\c2cccc([N+](=O)[O-])c2)C(=O)OC(C)C)cc1	Pf growth 48h 0.59µM, Pf growth 96h 0.47µM
c1ccn2cc(CSC3=NCCS3)nc2c1	Shiga inhibitor 121.1, Cycloheximide cs 28.7 (no result: Pf growth 48h)
CN(C)C(=O)c1cc(C(=O)c2ccccc2Cl)c[nH]1	Cycloheximide cs 28.9, Pf growth 96h inconclusive
CCCC(=O)Nc1nnc(SCC)s1	Shiga inhibitor 38, Cycloheximide cs 19
O=C(CCn1c(=O)c2ccccc2n(CC(=O)Nc2cccc(F)c2)c1=O)NCCc1ccccc1	none (no result: Shiga inhibitor, Cycloheximide cs, Pf growth 48h, NS1 inh, Pf growth 96h)
O=C(NCc1nc2ccccc2[nH]1)C1=C[C@@H](c2csc3ccccc23)C[C@@H](OCCCCO)O1	Pf growth 48h 2.6µM, Pf growth 96h 2.1µM
CCCCNC(=O)C1CC(=O)N(CCc2ccccc2)C1 (centres undefined)	none (no result: NS1 inh)
CC1CCN(c2ccc(NC(=O)C3CCCN3S(=O)(=O)c3ccc(F)cc3)cc2)CC1 (centres undefined)	Pf growth 48h inconclusive, Pf growth 96h 12µM (no result: Shiga inhibitor, Cycloheximide cs, NS1 inh)
NC(=O)c1cc(S(=O)(=O)N2CCN(c3cccc(Cl)c3)CC2)cs1	Pf growth 96h 1.2µM
CC(C)(C)n1nc2c(c1NC(=O)Cc1ccc(F)cc1)CSC2	Pf growth 96h 10µM (no result: Pf growth 48h)
O=C(Nc1ccc(O)c(-c2nc3ccccc3s2)c1)c1cccs1	none
CC1(C)CC(NC(=S)Nc2ccc([N+](=O)[O-])cc2)CC(C)(C)N1	Pf growth 48h inconclusive, Sm TGR block 50µM
COc1cc(Cl)c(C)cc1N1C(=O)CN(Cc2ccccc2)C1=S	Pf growth 48h inconclusive
CCN(CC)CCN(C(=O)c1cc2c(ccc3ccccc32)oc1=O)c1nc2cc3c(cc2s1)OCCO3	Cycloheximide cs 21.3
O=C(c1ccc(Br)o1)N1CCC(Cc2ccccc2)CC1	Pf growth 48h 13µM
Cc1ccc(S(=O)(=O)N2CCN(Cc3ccsc3)CC2)cc1	none
O=C(CCS(=O)(=O)c1ccc2c(c1)NC(=O)CO2)NCc1ccccc1	Pf growth 96h 13µM
CC(=O)Nc1nc2cc(C(N)=O)ccc2s1	Pf growth 96h inconclusive (no result: Shiga inhibitor, Cycloheximide cs, NS1 inh)
Cc1ccc(-c2nnc(SCC(=O)NC3CCS(=O)(=O)C3)nc2-c2ccc(C)cc2)cc1 (centres undefined)	Pf growth 48h inconclusive, Pf growth 96h inconclusive
CC1CCCCN1C(=O)c1cc(-c2ccc3c(c2)OCO3)on1 (centres undefined)	Shiga inhibitor 89, Cycloheximide cs 36, Pf growth 96h inconclusive
CC1=C(C(=O)OCc2ccccc2)C(c2ccc(Cl)cc2Cl)NC(=O)N1CCCCCC(=O)O (centres undefined)	Pf growth 96h inconclusive
O=c1cc(CO)oc(C(Nc2ccccn2)c2cccc(F)c2)c1O (centres undefined)	Sm TGR block 2.8µM
CN(C(=O)c1cnccn1)c1c(N)n(Cc2ccccc2)c(=O)[nH]c1=O	Pf growth 48h inconclusive (no result: Shiga inhibitor, Cycloheximide cs, NS1 inh)
CCN(CC)CCCNC(=O)c1ccc(OCC(=O)Nc2ccccc2C(F)(F)F)c(OC)c1	Pf growth 48h inconclusive, Pf growth 96h 18.5µM
CCCOC(=O)Nc1nc2ccccc2o1	Shiga inhibitor 143.6, Cycloheximide cs 25.9
COc1ccc(CNc2ccc3cc(S(=O)(=O)N4CCCCC4)ccc3n2)cc1	none (no result: Shiga inhibitor, Cycloheximide cs, Pf growth 48h, NS1 inh, Pf growth 96h)
CCCc1cc(C(=O)Nc2ccc(OC)cc2[N+](=O)[O-])cs1	Cycloheximide cs 28, Pf growth 96h inconclusive
Cc1c(C(=O)OCCOC(C)C)[nH]c2c1C(=O)CC(c1ccco1)C2 (centres undefined)	Pf growth 48h inconclusive, Sm TGR block inconclusive, Pf growth 96h inconclusive
COc1ccc(N2CCN(C(=O)c3cccc(NC(=O)c4nsc5ccccc45)c3)CC2)cc1	none (no result: Shiga inhibitor, Cycloheximide cs, Pf growth 48h, NS1 inh, Pf growth 96h)
N=C(N)SCCN1CCCCC1	none (no result: Shiga inhibitor, Cycloheximide cs, Pf growth 48h, Sm TGR block, Pf growth 96h)
